Molecules are shown by their SMILES. Results filed as inconclusive are left out. Entries that show only a call come without a potency. Activity calls are given as the source filed them. Calls follow the shape of the full dose curve.

The results in this text go back to PubChem BioAssay (NCATS).

The nature of the first test: Primary qHTS for Huh7 cytotoxicity: counterscreen for inhibitors of MERS-S pseudotyped particle cell entry (AID 1479147). Particulars: cell viability read-out; series mostly up to 57.1 µM.
For `CC(C)(C)c1ccc(C(=O)CCCN2CCC(OC(c3ccccc3)c3ccccc3)CC2)cc1`, the Potency entry is “inactive”.

As to `CCCC(=O)OC[C@@H](OC(=O)CCC)[C@@H](OC(=O)CCC)[C@H](Cn1c2nc(=O)[nH]c(=O)c-2nc2cc(C)c(C)cc21)OC(=O)CCC`, the Potency entry was “inactive”.

As for `CCN(CC)CCOC(=O)C1(c2ccccc2)CCCC1`, the Potency entry is “inactive”.

For the compound `CN1[C@@H]2CC[C@H]1CC(OC(=O)c1c[nH]c3ccccc13)C2` (some centres undefined), the Potency entry is “inactive”.

Consider `NS(=O)(=O)c1cc2c(cc1Cl)CN(C1CCCCC1)C2=O`, for which the Potency result was “inactive”.

Regarding `COC(=O)C1=C(C)NC(C)=C(C(=O)OC)C1c1ccccc1[N+](=O)[O-]`, the Potency result is “inactive”.

As to `Cc1ncc(COP(=O)(O)O)c(C=O)c1O`, the Potency entry is “inactive”.

For the compound `c1ccc(CNCCNCc2ccccc2)cc1`, the Potency result is “inactive”.

Turning to `C=CCOc1cc(Cl)ccc1C(=O)NCCN(CC)CC`, the Potency entry is “inactive”.

For the compound `C[C@H](O)C(=O)Nc1c(I)c(C(=O)NC(CO)CO)c(I)c(C(=O)NC(CO)CO)c1I`, the Potency entry was “inactive”.

Turning to `O=c1[nH]c(=O)c2[nH]c(=O)[nH]c2[nH]1`, the outcome is “inactive [at 11.4 µM]”.

For `CCN(CC)CCOCCOC(=O)C1(c2ccccc2)CCCC1`, the Potency result is “inactive”.

Take `C#C[C@]1(O)CC[C@H]2[C@@H]3CCC4=CC(=O)CCC4=C3C=C[C@@]21CC`: the Potency entry was “inactive”.

As for `CN(C)[C@@H](CCOc1cccc2ccccc12)c1ccccc1`, the Potency result is “inactive”.

Turning to `CC(=O)Nc1ccc(S(=O)(=O)Nc2ccc([N+](=O)[O-])cc2)cc1`, the Potency result is “inactive”.

`C#C[C@]1(OC(C)=O)CC[C@H]2[C@@H]3CCC4=C[C@@H](OC(C)=O)CC[C@@H]4[C@H]3CC[C@@]21C`: the Potency result was “inactive”.

Regarding `Clc1ccc(C(Cn2ccnc2)OCc2c(Cl)cccc2Cl)c(Cl)c1` (centres undefined), the Potency result was “inactive”.

As for `COc1ccccc1OC(=O)Oc1ccccc1OC`, the Potency result is “inactive”.

As for `CC1(C)CCC(C)(C)c2cc(NC(=O)c3ccc(C(=O)O)cc3)ccc21`, the Potency result was “inactive”.

In the case of `O=C1CC2(CCCC2)CC(=O)N1CCCCN1CCN(c2ncccn2)CC1`, the Potency result was “inactive”.

With `CN1CCN(c2cc3c(cc2F)c(=O)c(C(=O)O)cn3-c2ccc(F)cc2)CC1`, the Potency entry is “inactive”.

On to `Nc1c(NC/C=C\COc2cc(CN3CCCCC3)ccn2)c(=O)c1=O`, for which the Potency entry is “inactive”.

`O=S(=O)(c1cccc2cnccc12)N1CCCNCC1`: the Potency result is “inactive”.

On to `COc1ccc2c(c1)C(=O)N(CCc1ccc(S(=O)(=O)NC(=O)NC3CCCCC3)cc1)C(=O)C2(C)C`, for which the Potency entry was “inactive”.

Take `O=C(c1ccc(F)cc1)C1CCN(CCn2c(=O)[nH]c3ccccc3c2=O)CC1`: the Potency result was “inactive”.

Consider `CC(=O)[C@@]1(O)CC[C@H]2[C@@H]3C[C@H](C)C4=CC(=O)CC[C@]4(C)[C@H]3CC[C@@]21C`, for which the Potency entry was “inactive”.

As for `N#C/C(=C1/SC[C@@H](c2ccc(Cl)cc2Cl)S1)n1ccnc1`, the Potency result is “inactive”.

As for `CN(C)CCOC(c1ccccc1)c1ccc(Br)cc1` (centres undefined), the Potency entry was “inactive”.

Turning to `CCOc1ccc(C(=O)OCCN(CC)CC)cc1`, the Potency result is “inactive”.

`CN1CCC(OC(c2ccccc2)c2ccccc2)CC1`: the Potency result was “inactive”.

With `CN1CCC(=C2c3ccccc3CCc3sccc32)CC1`, the Potency result was “inactive”.

As for `O[C@@H](COc1cccc2ncccc12)CN1CCN(C2c3ccccc3[C@@H]3[C@H](c4ccccc42)C3(F)F)CC1` (some centres undefined), the Potency result is “inactive”.

For `CCOC(=O)OC(C)OC1=C(C(=O)Nc2ccccn2)N(C)S(=O)(=O)c2ccccc21` (centres undefined), the Potency result is “inactive”.

Consider `CCCCCOc1ccccc1/C(=C\SC)n1ccnc1`, for which the Potency result was “inactive”.

Take `COc1ccccc1N1CCN(CC(O)COc2cccc3ccccc23)CC1` (centres undefined): the Potency result was “inactive”.

Consider `CC/C(=C(/CC)c1ccc(O)cc1)c1ccc(O)cc1`, for which the Potency entry was “inactive”.

For `CN(C)CCCOC1(Cc2ccccc2)CCCCCC1`, the Potency entry is “inactive”.

On to `CN(C)CCCOc1nn(Cc2ccccc2)c2ccccc12`, for which the Potency result is “inactive”.

A further test in a line: Primary qHTS for inhibitors of MERS-S pseudo-typed particle cell entry (AID 1479149). Also: nearly all actives have a fitted effect of over 60% in size. Also: potency is read from the fitted curve at half-maximal effect. Particulars: MERS-S pseudotyped particle entry, luciferase; series mostly up to 57.1 µM. (In general: qHTS replaces the single test concentration by a dilution series.)
Regarding `CCCC(=O)OC[C@@H](OC(=O)CCC)[C@@H](OC(=O)CCC)[C@H](Cn1c2nc(=O)[nH]c(=O)c-2nc2cc(C)c(C)cc21)OC(=O)CCC`, the Potency result was “inactive”.

For the compound `NS(=O)(=O)c1cc2c(cc1Cl)CN(C1CCCCC1)C2=O`, the Potency result was “inactive”.

Take `COC(=O)C1=C(C)NC(C)=C(C(=O)OC)C1c1ccccc1[N+](=O)[O-]`: the Potency result was “inactive”.

Turning to `Cc1ncc(COP(=O)(O)O)c(C=O)c1O`, the Potency result was “inactive”.

As to `C=CCOc1cc(Cl)ccc1C(=O)NCCN(CC)CC`, the Potency result is “inactive”.

For `C[C@H](O)C(=O)Nc1c(I)c(C(=O)NC(CO)CO)c(I)c(C(=O)NC(CO)CO)c1I`, the Potency result is “inactive”.

As for `O=c1[nH]c(=O)c2[nH]c(=O)[nH]c2[nH]1`, the outcome is “inactive [at 11.4 µM]”.

With `C#C[C@]1(O)CC[C@H]2[C@@H]3CCC4=CC(=O)CCC4=C3C=C[C@@]21CC`, the Potency result was “inactive”.

As to `CN(C)[C@@H](CCOc1cccc2ccccc12)c1ccccc1`, the Potency was 20 µM (active).

Consider `CC(=O)Nc1ccc(S(=O)(=O)Nc2ccc([N+](=O)[O-])cc2)cc1`, for which the Potency entry is “inactive”.

As for `COc1ccccc1OC(=O)Oc1ccccc1OC`, the Potency result was “inactive”.

On to `O=C1CC2(CCCC2)CC(=O)N1CCCCN1CCN(c2ncccn2)CC1`, for which the Potency result is “inactive”.

As to `CN1CCN(c2cc3c(cc2F)c(=O)c(C(=O)O)cn3-c2ccc(F)cc2)CC1`, the Potency entry is “inactive”.

For the compound `Nc1c(NC/C=C\COc2cc(CN3CCCCC3)ccn2)c(=O)c1=O`, the Potency entry is “inactive”.

On to `O=S(=O)(c1cccc2cnccc12)N1CCCNCC1`, for which the Potency entry is “inactive”.

Turning to `CC(=O)[C@@]1(O)CC[C@H]2[C@@H]3C[C@H](C)C4=CC(=O)CC[C@]4(C)[C@H]3CC[C@@]21C`, the Potency entry was “inactive”.

For the compound `CN(C)CCOC(c1ccccc1)c1ccc(Br)cc1` (centres undefined), the Potency result was “inactive”.

`CCOc1ccc(C(=O)OCCN(CC)CC)cc1`: the Potency entry is “inactive”.

As to `CN1CCC(=C2c3ccccc3CCc3sccc32)CC1`, the Potency was 10 µM (active).

Consider `CCOC(=O)OC(C)OC1=C(C(=O)Nc2ccccn2)N(C)S(=O)(=O)c2ccccc21` (centres undefined), for which the Potency result is “inactive”.

As to `CN(C)CCCOC1(Cc2ccccc2)CCCCCC1`, the Potency entry was “inactive”.
